These results are taken from the supplement of paper PMC6555819.

Common to all, as to assay: PBM binding z-score (relative to random genomic background probes); higher = stronger binding; sequences stand for … in GC…GCGATTGACAGCGTAGAATGAAGG
Assay [1] relates to FXR:RXRa (NR concentration 270 nM, RXRa partner concentration 90 nM). Summed up:
(§1)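 On custom Agilent 4×180K arrays, double-stranded probes with 34-nt variable regions carried direct-repeat seeds, single-nucleotide variants, half-site ablations or random human genomic background. Ligand-free nuclear receptor dimers were applied for 1 h, and binding was read with antibodies against each partner (one per run). Binding z-scores come from regression-normalized fluorescence, with the random background probes as reference.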

For assay [2], the system named is LXRa:RXRa (NR concentration 270 nM, RXRa partner concentration 90 nM). Summed up:
as §1

The subject of assay [3] is LXRa homodimer (NR concentration 270 nM). Put shortly:
as §1

Assay [4] deals with LXRb:RXRa (NR concentration 270 nM, RXRa partner concentration 90 nM). Put shortly: as §1
For assay [5], the system named is LXRb homodimer (NR concentration 270 nM). Summed up:
as §1

Assay [6] has as its system PPARa:RXRa (NR concentration 270 nM, RXRa partner concentration 90 nM). Put shortly:
as §1

In assay [7] the test system is PPARg:RXRa (NR concentration 180 nM, RXRa partner concentration 90 nM). Summed up:
as §1

The test system of assay [8] is PPARg:RXRa 270nM:90nM, anti-RXR (NR concentration 270 nM, RXRa partner concentration 90 nM). Summed up: as §1
Assay [9] has as its system PPARg:RXRa 30nM:10nM, anti-RXR (NR concentration 30 nM, RXRa partner concentration 10 nM). Summed up:
as §1

Assay [10] has as its system PPARg:RXRa 90nM:30nM, anti-RXR (NR concentration 90 nM, RXRa partner concentration 30 nM). Put shortly:
as §1

Consider TCTATTAGTTCAAGGGCAACCGACGAGTCCGTTT, for which the PBM binding z-score in assay [1] came to 1.82; in assay [2] it was 1.97; in assay [3], 1.24; in assay [4], 1.45; in assay [5], 0.602; in assay [6], 2.23. Further, the PBM binding z-score was determined as 0.394 in assay [7], 2.66 in assay [8], 3.94 in [9] and 3.37 in [10].
As to CATACAGGGTCAGCTAGGGCAGAGTAGGGACGGC, the PBM binding z-score in assay [1] is 4.71; in assay [2] it was 3.1; in [3] it was -0.0929; in assay [4] it was 2.23; in [5] it was 0.47; in [6], 4.21. Further, the PBM binding z-score in assay [7] came out at 3.23; in assay [8], 3.05; in [9], 0.549; in assay [10], 1.75.
For TCCTGTAGATCAACAGGAGGTTAAGAAAGATCGA, the PBM binding z-score in assay [1] is -0.0851; in assay [2], 1.1; in [3], 0.0543; in [4], 0.973; in assay [5], -0.977; in assay [6], 1.28. The PBM binding z-score is -0.00253 in assay [7], 1.25 in assay [8], 2.01 in assay [9] and 1.49 in [10].
TCACACAGGTGAAGGTAACTCAGGTACGCAGTCG: the PBM binding z-score in assay [1] was 0.851; in [2] it was 2.02; in assay [3], -0.228; in assay [4], 1; in assay [5] it was -0.466; in assay [6], 1.32. Moreover, the PBM binding z-score in assay [7] is 1.14; in [8], 1.81; in assay [9], 2.94; in assay [10], 2.66.
Regarding CCTACTGGGCCAAAGGTCGTTGATTCCAATGCTC, the PBM binding z-score in assay [1] is 1.29; in assay [2], 1.46; in [3] it was -0.124; in [4], 1.91; in [5], -0.505; in assay [6], 5.3. Moreover, the PBM binding z-score in assay [7] worked out at 11.1; in assay [8], 9.69; in assay [9] it was 9.46; in assay [10], 10.5.
As to CAAACTAGGTCAAGGTCAAACTCGGTTTGTGCCA, the PBM binding z-score in assay [1] was 7.27; in assay [2], 5.63; in [3], 4.45; in [4], 4.69; in assay [5], 1.71; in assay [6], 6.2. The PBM binding z-score in [7] is 9.59; in assay [8], 7.65; in assay [9] it was 6.72; in assay [10] it was 7.91.
For TCTTGTAGATCAAAAGAGGTTAAGAAAGTGCGCT, the PBM binding z-score in assay [1] was 0.748; in [2], 3.35; in assay [3] it was -0.0772; in [4], 1.66; in assay [5], -0.239; in [6] it was 1.89. Moreover, the PBM binding z-score was -0.0297 in [7], 1.59 in assay [8], 2.62 in assay [9] and 2.16 in assay [10].
With TCGAGTAGGTTAGGGGCAGTCAGAATGGCGTCGA, the PBM binding z-score in assay [1] is 0.232; in assay [2] it was 0.211; in assay [3], -0.0968; in assay [4], 0.86; in assay [5], -0.416; in assay [6], 1.11. Further, the PBM binding z-score in assay [7] was 0.492; in assay [8] it was 1.58; in assay [9], 0.558; in assay [10] it was 1.36.
Turning to CGTCCAAGGTAAGCAGGTCAGTGAAAGCGACGTG, the PBM binding z-score in assay [1] is 0.187; in assay [2], -0.0922; in assay [3] it was -0.204; in assay [4], 0.018; in assay [5], -1.12; in assay [6], 1.25. The PBM binding z-score is 0.208 in assay [7], 0.427 in assay [8], -0.743 in assay [9] and -0.154 in assay [10].
Take ACTGGCAGGCCAAGTTTGGGTCACTCAAACAAAG: the PBM binding z-score is 0.314 in assay [1]; 0.00721 in assay [2]; -0.384 in assay [3]; 0.727 in [4]; -0.59 in assay [5]; 1.36 in assay [6]. Moreover, the PBM binding z-score is -0.374 in [7], -0.085 in assay [8], -0.662 in assay [9] and -0.496 in [10].
As to CCGACTGGGGCAAAGTTACCATAACGCACAGCCA, the PBM binding z-score was -0.19 in assay [1]; -0.516 in assay [2]; -0.498 in [3]; -0.362 in [4]; -0.945 in assay [5]; 1.6 in assay [6]. The PBM binding z-score amounted to 4.27 in assay [7], 5 in [8], 3.18 in assay [9] and 4.86 in assay [10].
Turning to TCTGCTACGTCAGTTGGTCAGCTAACGAGCTGCC, the PBM binding z-score in [1] is -1.7; in assay [2] it was -0.859; in assay [3], -1.04; in assay [4], -1.12; in [5], -0.14; in assay [6], -0.303. Also, the PBM binding z-score in assay [7] was -0.674; in assay [8], 0.0272; in assay [9], 1.01; in assay [10], 0.437.
